Consider 39 compounds from PubChem BioAssay.

Active and inactive are the calls of the source. The rule behind the calls is not given here.

This test in a line: Brca1-Bard1 BiLC signal decrease – luminescence, single concentration, counter-screen for Mdm2/MdmX interaction inhibitor project, confirmation (AID 504668). Conditions: Brca1/Bard1 bimolecular luciferase complementation counterscreen, at 8 µM, hits give high values. In general terms: The purpose of a counterscreen is to sort out artefacts and off-target activity.
As usually defined, the inhibition is how much of the control response was suppressed. As to `CCCCSc1nc(C)cc(SCC(=O)N/N=C/c2cccc(OC)c2O)n1`, the inhibition is 34.4% (active).
Next, `O=C(NC(Cc1c[nH]c2ccccc12)C(=O)Nc1ccc(F)c([N+](=O)[O-])c1)c1cccs1` (centres undefined): 24.8% (active); `COC(=O)[C@@]1(Cc2ccccc2)[C@H]2C(=O)N(Cc3ccccc3)C(=O)[C@H]2[C@H]2CN=C(SCc3ccccc3)N21`: 34.6% (active); `Oc1ccccc1CNc1ccc(Br)cn1`: 28.8% (active).
Next, `S=C(NNc1ccc2ccccc2c1)NC1CCCCC1`: 34.4% (active); `CCOc1ccc(OCc2ccc(C(=O)NN=Cc3ccc[nH]3)cc2)cc1`: 28% (active); `Cc1ccc2[nH]c(C(=O)N/N=C/c3ccccc3O)c(C)c2c1`: 25.3% (active).
With `O=C(N/N=C(\Cc1ncc[nH]1)c1ccccc1)c1ccccc1` the figure was 24.8% (active); with `O=[N+]([O-])c1cc(-c2nc(-c3ccncc3)no2)ccc1Cl`, 23.3% (active); with `CCCCC(=O)NC(c1ccco1)c1cc(Cl)c2cccnc2c1O` (centres undefined), 28.6% (active).
Turning to `O=C(Nc1ccc(-c2nc3ccc(NC(=O)c4cccs4)cc3[nH]2)cc1)c1cccs1`, the inhibition was 33.7% (active).
Turning to `CC[C@@H](C(=O)[C@@H](C)[C@@H](O)[C@H](C)CCc1ccc(C)c(O)c1C(=O)O)[C@H]1O[C@](CC)([C@H]2CC[C@](O)(CC)[C@H](C)O2)C[C@@H]1C`, the inhibition is 35.2% (active).
Consider `CCCOc1ccc(C(=O)C(CN2CCOCC2)c2ccccc2)cc1` (centres undefined), for which the inhibition was 25.6% (active).
Next, `CC(=O)/C(C#N)=C1\NC(=O)C(Cc2ccc(C)c(C)c2)S1` (centres undefined): 32.1% (active); `Oc1c(Cl)cc(Cl)c(Cl)c1Cc1c(O)c(Cl)cc(Cl)c1Cl`: 26.8% (active).
With `COc1ccc(C(=O)C/C(=C\C(=O)c2ccc(C)cc2)c2ccccc2)cc1` the figure was 24.3% (active); with `Cn1cc(C(=O)N/N=C/c2c(O)ccc3ccccc23)ccc1=O`, 27% (active); with `CC(=O)Nc1nc(C)c(-c2csc(Nc3cccc([N+](=O)[O-])c3)n2)s1`, 35.6% (active).
With `O=C(N/N=C(\Cc1ncc[nH]1)c1ccccc1)c1cccnc1` the figure was 33.1% (active); with `S=C(Nc1ccc(Cl)c(Cl)c1)NC1CCN(Cc2ccccc2)CC1`, 28.5% (active).
For the compound `O=C(N/N=C/c1cc([N+](=O)[O-])ccc1N1CCNCC1)c1ccc([N+](=O)[O-])cc1`, the inhibition is 32.1% (active).
Regarding `C=CCNC(=S)N/N=C(\C)c1ccccn1`, the inhibition is 31.6% (active).
Next, `COc1cc([N+](=O)[O-])cc(/C=N/NC(=O)c2ccc(NC(=O)c3ccc(C)cc3)cc2)c1O`: 33.2% (active); `O=C(/C=C/c1ccccc1)NC(NC(=S)Nc1ccc(Cl)cc1Cl)C(Cl)(Cl)Cl` (centres undefined): 23.4% (active).
With `CC(C)c1cc(C(=O)NC2CCCc3c2cnn3-c2ccccc2F)no1` (centres undefined) the figure was 29.3% (active); with `FC(F)(F)c1ccc(CN2C[C@@H]3C(c4ccccc4)C4(c5ccccc5)CC3(C4)[C@H]2c2ccccc2)cc1` (some centres undefined), 27.2% (active); with `C=CCn1c(SCC(=O)Nc2ccc(F)cc2F)nc2c([nH]c3ccccc32)c1=O`, 26.8% (active).
With `Cc1ccc2c(C)nc(Nc3nc(CSc4nc5ccccc5[nH]4)cc(=O)[nH]3)nc2c1` the figure was 32.5% (active).
Take `Brc1cc(Br)c2ncnc(N3CCCCC3)c2c1`: the inhibition was 27.7% (active).
With `O=C(CCCN1C(=O)/C(=C/c2ccccc2)SC1=S)Nc1ccccc1O` the figure was 29.9% (active); with `CSc1nc2nccc(/C=C\c3ccccc3)n2n1`, 23.7% (active).
Next, `COc1ccccc1C(NC(C)=O)c1cc(Cl)c2cccnc2c1O` (centres undefined): 31.2% (active); `COc1cc([C@@H]2c3cc4c(cc3[C@@H](O[C@@H]3O[C@@H]5CO[C@@H](C)O[C@H]5[C@H](O)[C@H]3O)[C@H]3COC(=O)[C@H]23)OCO4)cc(OC)c1O`: 31.6% (active); `Clc1cc2cccnc2c2ncccc12`: 31.6% (active).
With `COc1cccc(/C=C2\SC(=S)N(CCCC(=O)N3CCCC3)C2=O)c1` the figure was 35% (active).
Take `COC(=O)c1ccc(Sc2nnnn2-c2ccccc2)c([N+](=O)[O-])c1`: the inhibition was 23% (active).
As to `Cc1nc(NC2=NCN(CCCN3CCOCC3)CN2)nc2c(C)cccc12`, the inhibition is 25.4% (active).
With `O=C(N/N=C/c1cc(Br)ccc1O)c1ccccc1Cl` the figure was 35.3% (active).
Next, `COc1ccc(C(=O)C(CN2CCCC2)c2ccccc2)cc1` (centres undefined): 27.6% (active).
